Source: the supplement of paper PMC12669032
A number with no mark means an inactive call.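 The calls were made as follows: active = AUC reduced over 20% with Padj below 0.05 in at least 2 of 3 replicates; inactive = otherwise.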

How the values were obtained:
Assay in all cases: growth AUC relative to DMSO control (median of replicates) (fraction); higher = more growth (less inhibition), active = hit call of the paper
Conditions in all cases: 20 µM; 24 h
Akkermansia muciniphila = system: Akkermansia muciniphila
Summary of the method: (§1)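 Gut bacterial monocultures in mGAM were treated with 20 µM compound (1% DMSO) and grown anaerobically at 37 °C in round-bottom 96-well plates from OD600 0.05. OD600 was read hourly for 24 h, with the minimum OD set to 0. Area under the growth curve was normalised to the plate median of solvent-only wells, or to row and column medians on the industrial chemical plate. Each value is the median of three biological replicates, each grown on a separate day.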

Bacteroides caccae = system: Bacteroides caccae
Summary of the method: as §1

Bacteroides clarus = system: Bacteroides clarus
Summary of the method: as §1

Bacteroides dorei = system: Bacteroides dorei
Summary of the method: as §1

Bacteroides stercoris = system: Bacteroides stercoris
Summary of the method: as §1

[1] = system: Bacteroides thetaiotaomicron
Summary of the method: as §1

Bacteroides uniformis = system: Bacteroides uniformis
Summary of the method: as §1

[2] = system: Bifidobacterium longum subsp. longum
Summary of the method: as §1

Clostridium difficile = system: Clostridium difficile
Summary of the method: as §1

Collinsella aerofaciens = system: Collinsella aerofaciens
Summary of the method: as §1

SMILES | growth AUC (Akkermansia muciniphila) | growth AUC (Bacteroides caccae) | growth AUC (Bacteroides clarus) | growth AUC (Bacteroides dorei) | growth AUC (Bacteroides stercoris) | growth AUC [1] | growth AUC (Bacteroides uniformis) | growth AUC [2] | growth AUC (Clostridium difficile) | growth AUC (Collinsella aerofaciens)
COP(=S)(NC(C)C)Oc1ccc(C)cc1[N+](=O)[O-] (stereo not given) | 0.926 | 0.974 | 0.977 | 0.982 | 1.09 | 0.964 | 0.956 | 1.04 | 1.08 | 1.05
CN(C)c1nc(=O)n(C2CCCCC2)c(=O)n1C | 0.966 | 1.03 | 0.985 | 1 | 1.07 | 1.05 | 1.01 | 1.01 | 1.02 | 1.01
CNC(=O)N(C)c1nnc(C(C)(C)C)s1 | 0.742 | 1.02 | 0.97 | 1.05 | 1 | 0.993 | 1.01 | 0.925 | 1 | 1.04
CC(C)(O)C(Cl)(Cl)Cl.CC(C)(O)C(Cl)(Cl)Cl.O | 1.08 | 1.01 | 1 | 0.973 | 1.12 | 1.05 | 1.02 | 0.917 | 1.03 | 0.999
O=[N+]([O-])c1ccc2ccc3cccc4ccc1c2c34 | 0.948 | 0.59 (active) | 0.783 (active) | 0.851 | 0.179 (active) | 0.737 (active) | 0.877 | 1.3 | 0.913 | 0.983
CSc1nnc(C(C)(C)C)c(=O)n1N | 0.996 | 1.07 | 1.01 | 1.02 | 1.06 | 0.996 | 1.02 | 1.09 | 1.03 | 1
